The test system of assay [1] is XIP peptide (Xip251-270) binding. Briefly: XIP fragment 251-270 binding compounds – biochemical, small-molecule microarray, fluorescence 635/667 nm, 0.1 µg/mL protein, primary screen (AID 1182). Particulars: fluorescent protein binding, 635 nm, higher = more signal, called active from +8 up or from −8 down.
For assay [2], the system named is XIP peptide (Xip251-270). Briefly: compounds binding XIP fragment 251-270 – biochemical, small-molecule microarray, fluorescence 635/667 nm, 0.5 µg/mL protein, primary screen (AID 1183). The following applies: fluorescence 635 nm, higher = more signal.
The nature of assay [3]: blood-stage malaria parasite viability loss – strain 3D7, DAPI fluorescence, 100 nL, primary screen (AID 1184).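 Note: parasites grown inside human red blood cells in medium with human serum.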 Particulars: P. falciparum 3D7 growth, 3 d, higher = more signal.
In assay [4] the target is Homeobox protein Hox-A13 (Mus musculus) (UniProt Q62424). Briefly: disruptors of Hoxa13 oligonucleotide interaction – biochemical, fluorescence polarization, labeled oligonucleotide, primary screen (AID 1185). Particulars: Hoxa13:DNA binding, 15 min, higher = more signal, called active from +8 up or from −8 down. On the technique in general: In fluorescence polarisation assays a small probe gives low polarisation when free and higher when bound to something large.
Chain of Homeobox protein Hox-A13 (Mus musculus) (Q62424 whole entry, looked up): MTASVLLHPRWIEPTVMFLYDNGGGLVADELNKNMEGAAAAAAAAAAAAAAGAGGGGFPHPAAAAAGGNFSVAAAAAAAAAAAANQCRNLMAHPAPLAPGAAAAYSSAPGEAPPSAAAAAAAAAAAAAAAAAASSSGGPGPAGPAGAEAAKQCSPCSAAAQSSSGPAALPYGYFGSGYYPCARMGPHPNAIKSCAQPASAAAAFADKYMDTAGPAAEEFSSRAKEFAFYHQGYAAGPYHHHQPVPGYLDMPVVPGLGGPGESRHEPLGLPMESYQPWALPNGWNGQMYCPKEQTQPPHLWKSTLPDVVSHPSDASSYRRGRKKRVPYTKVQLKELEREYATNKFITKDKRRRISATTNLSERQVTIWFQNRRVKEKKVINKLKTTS

Assay [5] can be described thus: blockers of DNA damage checkpoint Chk1 activation – imaging, HeLa, hydroxyurea, phospho-Chk1 antibody, percent positive cells, primary screen (AID 1186). The following applies: hydroxyurea-induced phospho-Chk1 immunofluorescence imaging, higher = more signal.
Assay [6] can be described thus: blockers of DNA damage checkpoint Chk1 activation – imaging, HeLa, hydroxyurea, phospho-Chk1 nuclear intensity, primary screen (AID 1187). Particulars: hydroxyurea-induced phospho-Chk1 immunofluorescence imaging, higher = more signal.

The source made the active and inactive calls. Unless noted, the rule behind the calls is not given here.

On to `O=C1O[C@H](c2ccccc2)[C@H](c2ccccc2)N2[C@H]1[C@@H](C(=O)O)[C@]1(C(=O)Nc3ccc(C#CC4=CCCCC4)cc31)[C@H]2c1ccc(O)cc1`, for which the composite z-score in assay [1] was 0.406 (inactive); in assay [2], 0.617. Further, the z-score in assay [3] was -0.628; in assay [4], -5.74 (inactive); in assay [5] it was -0.0146 (inactive); in assay [6], -0.19 (inactive).
Consider `COc1ccccc1CN1C(=O)c2ccccc2[C@](Cc2ccccc2I)(C(=O)NCC(F)(F)F)[C@@H]1c1ccc(CO)cc1`, for which the composite z-score was 0.931 (inactive) in assay [1] and 0.909 in assay [2]. Moreover, the z-score is -1.49 in assay [3], -4.98 (inactive) in assay [4], -0.0993 (inactive) in assay [5] and -0.0597 (inactive) in assay [6].
On to `[N-]=[N+]=NCc1ccccc1[C@@H]1OC(c2ccc(OCCCO)cc2)=N[C@]1(CCS(=O)(=O)c1ccccc1)C(=O)NCC(O)CO` (some centres not stated), for which the figures for the composite z-score in assay [1] and in assay [2] were 2.02 (inactive) and 0.831, respectively. In addition, the z-score was -2.26 in assay [3], -1.52 (inactive) in assay [4], -0.519 (inactive) in assay [5] and -0.524 (inactive) in assay [6].
Consider `COCCOC(=O)N1C(=O)[C@@]2(c3cc(C#Cc4ccc(OC)cc4)ccc31)[C@H](c1ccccc1OCCO)N1[C@H](c3ccccc3)[C@H](c3ccccc3)OC(=O)[C@H]1[C@@H]2C(=O)N1CCCCCCC1`, for which the composite z-score in assay [1] was 1.93 (inactive); in assay [2], 0.319. Besides, the z-score in assay [3] was -2.02; in assay [4] it was 4.73 (inactive); in assay [5], -0.434 (inactive); in assay [6], -0.648 (inactive).
As to `CC(C)[Si](C#CCCCC#N)(O[C@H](c1ccccc1)c1cn([C@H](CO)Cc2ccccc2)nn1)C(C)C`, the values for the composite z-score in assay [1] and in assay [2] were 0.0339 (inactive) and 0.283, respectively. Also, the z-score in assay [3] is 0.0921; in assay [4], -0.999 (inactive); in assay [5], -0.43 (inactive); in assay [6] it was -1.05 (inactive).
Consider `C=CCN1C(=O)[C@@]2(CCS(=O)(=O)c3ccccc3)N=C(c3ccc(OCCCO)cc3)O[C@H]2c2ccccc21`, for which the composite z-score in assay [1] was 0.404 (inactive); in assay [2] it was 0.713. Further, the z-score in assay [3] was -2.05; in assay [4] it was -2.47 (inactive); in assay [5], -0.477 (inactive); in assay [6] it was -0.37 (inactive).
Turning to `COC(=O)c1c2oc(c1C(=O)OC)C(=O)N(Cc1ccccc1)Cc1cn(nn1)C[C@H](Cc1ccccc1)NC(=O)N[C@H](CO)CC2`, the composite z-score in assay [1] is -0.255 (inactive); in assay [2] it was -0.057. The z-score in assay [3] was -0.886; in assay [4], -4.5 (inactive); in assay [5] it was -0.962 (inactive); in assay [6], -0.745 (inactive).
`COc1cc2c(cc1OC)CN(C(=O)[C@@H]1[C@H]3C(=O)O[C@H](c4ccccc4)[C@H](c4ccccc4)N3[C@H](c3ccc(OCCO)cc3)[C@@]13C(=O)Nc1ccc(C#CC4(O)CCCCCC4)cc13)CC2`: the composite z-score was 0.784 (inactive) in assay [1] and 0.684 in assay [2]. Besides, the z-score in assay [3] is -2.06; in assay [4] it was 3.75 (inactive); in assay [5], -0.124 (inactive); in assay [6] it was 0.041 (inactive).
For `[N-]=[N+]=Nc1ccccc1C[C@]1(C(N)=O)N=C(c2ccc(OCCCO)cc2)O[C@H]1c1ccccc1N=[N+]=[N-]`, the figures for the composite z-score in assay [1] and in assay [2] were 0.635 (inactive) and 0.756, respectively. Also, the z-score was -2.65 in assay [3], -5.32 (inactive) in assay [4], -0.433 (inactive) in assay [5] and -0.683 (inactive) in assay [6].
Turning to `COCCOC(=O)N1C(=O)[C@@]2(c3cc(C#CC4=CCCCC4)ccc31)[C@H](C(N)=O)[C@H]1C(=O)O[C@H](c3ccccc3)[C@H](c3ccccc3)N1[C@@H]2c1ccccc1OCCO`, the composite z-score in assay [1] was 0.859 (inactive); in assay [2], 0.823. Also, the z-score in assay [3] was -2.03; in assay [4], -1.26 (inactive); in assay [5], -0.176 (inactive); in assay [6], -0.46 (inactive).
On to `CCOC(=O)C[C@H]1[C@H](OC(=O)c2cc3ccccc3oc2=O)[C@@H](NC(=O)Cc2ccc(OC)cc2)c2cc(OCCCO)ccc2N1C(=O)c1ccc2ccccc2n1`, for which the composite z-score in assay [1] was -0.426 (inactive); in assay [2] it was 0.255. The z-score in assay [3] is -1.01; in assay [4], -4.04 (inactive); in assay [5], 0.134 (inactive); in assay [6], 0.203 (inactive).
Turning to `CC(C)N1C(=O)C[C@@](C(=O)NCCCN(C)C)(c2ccc([N+](=O)[O-])cc2)[C@H]1c1ccc(CO)cc1`, the composite z-score was -0.324 (inactive) in assay [1] and 0.51 in assay [2]. Further, the z-score in assay [3] is 0.0784; in assay [4] it was -2.62 (inactive); in assay [5], 0.414 (inactive); in assay [6], 0.273 (inactive).
Turning to `C=CCOC(=O)[C@H]1[C@@H]2C(=O)O[C@@H](c3ccccc3)[C@@H](c3ccccc3)N2[C@@H](c2ccc(OCCOC(=O)[C@@H]3C[C@@H]4C(=O)N[C@@H](CCCCNC(C)=O)C(=O)N4[C@@H]3c3ccc(O)cc3)cc2)[C@]12C(=O)Nc1ccc(I)cc12`, the composite z-score in assay [1] is 0.875 (inactive); in assay [2] it was 0.811. Moreover, the z-score is -1.96 in assay [3], -0.356 (inactive) in assay [4], -0.235 (inactive) in assay [5] and 0.0348 (inactive) in assay [6].
As to `COC(=O)CCCCCCC(=O)Nc1ccc(NC(=O)CCCC[P+](c2ccccc2)(c2ccccc2)c2ccccc2)cc1`, the results for the composite z-score in assay [1] and in assay [2] were -0.369 (inactive) and 0.102, respectively. The z-score in assay [3] was -1.46; in assay [4], -1.31 (inactive); in assay [5], -0.917 (inactive); in assay [6] it was -1.21 (inactive).
Turning to `COC(=O)[C@@]1(Cc2ccccc2N=[N+]=[N-])N=C(c2ccc(OCCCO)cc2)O[C@H]1c1ccccc1N=[N+]=[N-]`, the composite z-score is 0.764 (inactive) in assay [1] and 0.848 in assay [2]. For the same molecule, the z-score in assay [3] is -2.03; in assay [4], -0.305 (inactive); in assay [5] it was -0.362 (inactive); in assay [6] it was -0.267 (inactive).
For the molecule `O[C@@H](Cc1ccccc1)[C@@H](/C=C/C1CC1)N(CC#Cc1ccccc1)Cc1cccc(Cl)c1`, the composite z-score in assay [1] was -0.16 (inactive); in assay [2] it was -0.646. Moreover, the z-score was -1.27 in assay [3], 0.493 (inactive) in assay [4], 0.0959 (inactive) in assay [5] and 0.043 (inactive) in assay [6].
As to `C=CCNC(=O)[C@@H]1[C@H]2C(=O)O[C@H](c3ccccc3)[C@H](c3ccccc3)N2[C@H](c2ccc(O)cc2)[C@@]12C(=O)N(C(=O)OCCOC)c1ccc(C#CC3(O)CCCCCC3)cc12`, the composite z-score in assay [1] was 0.0275 (inactive); in assay [2] it was 0.557. The z-score in assay [3] was 0.359; in assay [4], 0.16 (inactive); in assay [5], -0.209 (inactive); in assay [6], -0.468 (inactive).
